Assay outcomes deposited in PubChem BioAssay by National Center for Advancing Translational Sciences (NCATS).
Hits are enriched below; roughly 2.4% of the tested compounds scored in any of these assays.
Cruzain inh Det – blocks cruzain activity in presence of Triton detergent; P25779; purified cruzain, Z-FR-AMC fluorescence, 0.01% Triton; Potency, µM, inactives show max response, negative = inhibition, hits mostly inhibitors; 200,000 tested, 0.43% active; AID 1478;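 further: plate controls were neutral wells for no effect and buffer without enzyme for full effect; nearly all actives have a fitted effect of over 40% in size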
Target sequence (P25779 123-467 limits assumed): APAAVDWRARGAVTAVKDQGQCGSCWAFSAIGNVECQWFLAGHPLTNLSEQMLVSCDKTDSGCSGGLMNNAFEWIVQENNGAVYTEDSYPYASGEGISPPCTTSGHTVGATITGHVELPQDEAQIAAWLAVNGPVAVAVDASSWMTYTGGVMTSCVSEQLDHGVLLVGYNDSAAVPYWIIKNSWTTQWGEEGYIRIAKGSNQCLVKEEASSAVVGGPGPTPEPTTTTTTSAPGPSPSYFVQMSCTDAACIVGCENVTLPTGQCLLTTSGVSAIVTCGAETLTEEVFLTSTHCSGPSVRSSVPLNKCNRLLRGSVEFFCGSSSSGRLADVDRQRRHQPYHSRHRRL
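15 min RT preincubation of 1.5 nM cruzain with compound, then 2 uM Z-FR-AMC added; kinetic AMC fluorescence, 60 s delta. Triton X-100 0.01%, pH 5.5.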
Cruzain noTriton – inhibitors of Trypanosoma cruzi cruzain without detergent | purified cruzain, Z-FR-AMC fluorescence, no detergent | Potency, µM, inactives show max response, negative = inhibition, actives largely listed as inhibitors | 200,000 tested, 2.3% active | AID 1476;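 further: plate controls were enzyme without inhibitor for no effect and buffer without enzyme for full effect; nearly all actives have a fitted effect of over 40% in size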
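Detergent-free condition (0.00005% Triton X-100) in acetate buffer pH 5.5 with DTT. 1.5 nM enzyme and compound were pre-mixed 15 min, then 2 uM Z-FR-AMC substrate added; reaction progress from fluorescence change between first and third reads (60 s).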
* = called active by the depositor; ? = inconclusive; ! = repeats disagree. The call rests on the fitted dose curve; in most records, active means well fitted curve in the direction sought with a large enough effect; inconclusive means small, poorly fitted or top-dose-only effect, or another doubt; inactive means no such curve, though single readings can be large; an effect the other way counts as inactive or inconclusive. Potency means the concentration at half of the fitted maximal effect.

SMILES | Cruzain inh Det | Cruzain noTriton
N#Cc1c(/N=C/c2ccco2)oc(-c2ccccc2)c1-c1ccccc1 | -14.6% | -5.7%
COc1cccc([C@@H]2Oc3ccc(Br)cc3[C@H](O)[C@H]2O)c1 | 4.5% | -20.0%
CCc1ccc(N2C(=O)CS(=O)(=O)C23C(=O)N(Cc2ccccc2)c2ccccc23)cc1 (stereo unspecified) | -4.4% | 2.51µM*
CC(=O)c1c(C)[nH]c(C(=O)CSc2nnc(-c3ccccc3)n2Cc2ccc3c(c2)OCO3)c1C | 2.6% | 11.6%
CN(C)C=O | 6.4% | 7.5%
COc1cccc(C(=O)N2CCCCC2CCN2CCCCC2)c1 (stereo unspecified) | 0.6% | -0.9%
O=C(Nc1ccc(N=Nc2ccccc2)cc1)c1ccc(Cl)cc1Cl | 7.2% | 12.6µM*
Cc1ccccc1NC(=O)CSc1nccn1C | 0.2% | 9.7%
CCCCc1ccc(NC(=O)COc2ccc(C(=O)Nc3ccccc3OC)cc2)cc1 | -5.7% | -9.9%
CCOc1ccc(-c2c(C)nn3c(C)c(C(=O)NCC(C)c4ccccc4)cnc23)cc1OCC (stereo unspecified) | -7.8% | ?
O=S(=O)(Nc1nc2ccccc2nc1Nc1ccc(N2CCOCC2)cc1)c1cc(Cl)ccc1Cl | -9.0% | 20µM*
CSc1nnc(-c2ccco2)c(-c2ccco2)n1 | 14.1µM* | 12.6µM*
Cc1cc(C)c(S(=O)(=O)NCC(c2ccc(N(C)C)cc2)N2CCc3ccccc32)c(C)c1 (stereo unspecified) | -2.5% | 20µM*
NCc1ccc(C(=O)O)cc1 | 12.1% | 1.8%
O=C(NCc1nc2ccccc2[nH]1)c1ccco1 | -1.2% | -7.1%
O=C1CS(=O)(=O)C2(C(=O)Nc3ccccc32)N1c1cccc(Cl)c1 (stereo unspecified) | -3.2% | -24.8%
COc1ccc(C2c3c(-c4ccccc4O)n[nH]c3C(=O)N2CCc2ccccc2)cc1 (stereo unspecified) | -10.1% | 31.6µM*
O=C(c1ccc2c(c1)N(Cc1ccc(Cl)cc1)C(=O)c1ccccc1S2=O)N1CCOCC1 (stereo unspecified) | 0.0% | ?
CCOc1ccc(CCNC(=O)c2ccc3c(c2)c(C)c(C)n3Cc2ccccc2)cc1OCC | 0.0% | ?
COc1ccc(CCNC(=O)Cc2c(C)c3c(cc(C)c4c(C)coc43)oc2=O)cc1OC | 1.0% | 5.3%
Cc1cccc(C)c1Nc1nnc(SCC(=O)Nc2cc(S(=O)(=O)N3CCCCC3)ccc2Cl)s1 | -2.7% | 12.6µM*
Cc1ccc(NC(=O)c2cc3c(s2)CCC3)cc1S(=O)(=O)N1CCOCC1 | -5.2% | 6.5%
CCCCC(=O)Nc1cccc(-c2nc3ccccc3s2)c1 | -13.8% | -5.2%
Cc1ccc(C)c(NC(=O)Cn2c(=O)n(CCC(C)C)c(=O)c3cccnc32)c1 | 0.0% | -14.5%
O=c1cc(CSc2nnnn2-c2ccccc2)nc2nc[nH]n12 | 1.0% | -3.1%
SMILES | Cruzain inh Det | Cruzain noTriton
Cn1c(=O)c2c(-c3ccccc3)n(CCCO)cc2n(C)c1=O | 1.7% | -5.0%
COC(=O)Cc1c(C)c2ccc(O)c(CN3CCCC(C)C3)c2oc1=O (stereo unspecified) | 25.1µM* | ?
Cc1ccc(C)n1NC(=O)c1ccc(Cl)cc1 | 1.2% | -3.9%
CN(N=O)c1ccc(/C=C\c2ccnc3ccccc23)cc1 | -6.6% | -4.3%
Cc1ccc2nc(-c3ccccc3)nc(SC(C)C(=O)NCc3cccs3)c2c1 (stereo unspecified) | -4.0% | -27.2%
O=C(/C=C\c1ccc2c(c1)OCO2)Nc1nnc(SCC(=O)OCc2ccccc2)s1 | -0.4% | 5.01µM*
O=C1CCC=C1C(O)c1ccccc1 (stereo unspecified) | 4.0% | -17.8%
C[C@H](CC(=O)O)C(C(=O)O)C(=O)O | -2.1% | 1.0%
Cc1ccc(-n2nnc(-c3nsc(NC(=O)c4ccccc4C)n3)c2C)cc1Cl | -1.5% | -4.9%
O=C(OCc1nc2ccccc2s1)c1cccs1 | -0.4% | -3.8%
COc1ccc(-n2c(/C=C/c3cccc4ccccc34)nc3ccccc3c2=O)cc1OC | -2.8% | ?
CCc1ccccc1NC(=O)Cn1nc2c3cc(F)ccc3n(Cc3cccc(C)c3)cc-2c1=O | -2.6% | -3.7%
Cc1ccccc1C(=O)NC(NC(=S)Nc1ccc(S(N)(=O)=O)cc1)C(Cl)(Cl)Cl (stereo unspecified) | 12.6µM* | -27.4%
O=C(CSc1nnnn1-c1ccc2c(c1)OCCO2)c1cccc2c1OCCO2 | 0.2% | 25.1µM*
CCc1ccc(OCC(=O)NCC(c2ccc(OC)cc2)N2CCOCC2)cc1 (stereo unspecified) | -1.6% | 6.7%
CC1CCN(C(=O)CSc2c(C(C)C)cnc3c2c(=O)n(C)c(=O)n3C)CC1 | 7.9% | 9.4%
COc1cccc(Nc2ncc3nc(-c4cccs4)c(=O)n(-c4ccccc4)c3n2)c1 | 0.8% | 6.31µM*
O=C(O)c1cc2ccc3ccccc3c2oc1=O | ? | 25.1µM*
CC(=O)Nc1ccc(-c2cc(-c3ccc(NC(C)=O)cc3)nc(-c3ccccc3)n2)cc1 | -4.5% | 15.8µM*
COc1ccc(-c2c(C)c3ccc(O)c(CN4CCCC4)c3oc2=O)cc1 | -6.1% | 3.4%
COc1ccc(C)cc1N(C(=O)c1cccc(F)c1)c1nc2ccccc2s1 | -7.2% | ?
Cc1cc(NC(=O)NCc2ccc3c(c2)CCN3C(=O)c2ccccc2)ccc1Br | -0.3% | -3.9%
Cc1[nH]c2ccccc2c1C(=O)CSc1ccccc1 | -5.4% | 1.9%
Cc1ccc(-c2nnn(CC(=O)Nc3ccc4nn(-c5ccccc5)nc4c3)n2)o1 | -7.5% | 10µM*
O=[N+]([O-])c1cccc(/C=N/Nc2nnc(-c3ccccc3)c(-c3ccccc3)n2)c1 | -5.4% | 7.94µM*
SMILES | Cruzain inh Det | Cruzain noTriton
COc1ccccc1OCc1nnc(-c2ccccc2)o1 | -2.5% | -6.2%
CC(C)c1ccc(C(O)(C(=O)O)c2ccc(C(C)C)cc2)cc1 | -6.2% | 13.2%
O=C(CN1C(=O)C2CCCCN2c2ccc(C(=O)N3CCCC3)cc21)NCc1cccc(Cl)c1 (stereo unspecified) | -4.0% | -7.5%
Cc1noc(C)c1S(=O)(=O)N1CCCC(C(=O)Nc2ccc(C(C)C)cc2)C1 (stereo unspecified) | 1.7% | 0.3%
CC(C)CNC(=O)COC(=O)CNC(=O)c1cc(Cl)cc([N+](=O)[O-])c1 | 10µM* | 7.94µM*
CCC(=O)OC1=C(C(C)=O)N(Cc2ccccc2)S(=O)(=O)c2ccccc21 | -9.3% | -3.6%
Cc1cc(C(=O)CSc2nnnn2C)c(C)n1CCc1ccc(F)cc1 | 6.2% | 25.1µM*
Cc1ccc(C(=O)NCCc2ccc(Cl)cc2)cc1-n1c(C)nc2cccnc21 | -3.2% | 4.9%
CCc1cc2cc(C)ccc2nc1SCC(=O)Nc1cc(C)on1 | 1.6% | -12.1%
Cc1cc(C)nc(N/N=C/C2=C(N3CCOCC3)C(=C\c3ccc(Cl)cc3)/CC2)n1 | -9.6% | -20.7%
COC(=O)C1=C(C)Nc2sc(C(N)=O)c(N)c2C1c1ccncc1 (stereo unspecified) | -3.8% | -12.1%
Cc1ccc(NC(=O)c2ccc(CNS(=O)(=O)c3cccc(C(F)(F)F)c3)cc2)cc1 | -12.7% | 25.1µM*
